Source: PubChem (National Center for Advancing Translational Sciences (NCATS))
Rab9 prom act: activators of Rab9 promoter; Huh7 Rab9 promoter-luciferase reporter, luminescence, 24 h; Potency, µM (titrated, usually from 9.22 µM), inactives show top-dose activation, negative = inhibition, hits mostly activators; 320,000 compounds, 2.8% hits; also: % of control where 0% means no effect; nearly all actives have a fitted effect of over 60% in size
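Huh7 cells stably carrying Rab9 promoter–luciferase reporter, plated 1500 cells/well, compound added after 2 h and incubated 24 h at 37 °C; luciferase luminescence then read after 10 min with detection reagent.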
FLuc modulator: firefly luciferase modulation, counter-screen for miR-21 project. P08659. purified FLuc, Km substrates, luminescence inhibition. Potency, µM (series often up to 57.5 µM), for the others: at the top dose activity change, negative = inhibition, usual class: inhibitors. 360,000 compounds, 6.9% hits. AID 588342;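 also: plate controls were vehicle for no effect and reference inhibitor for full effect; nearly all actives have a fitted effect of over 55% in size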
Target sequence (P08659 whole entry, looked up): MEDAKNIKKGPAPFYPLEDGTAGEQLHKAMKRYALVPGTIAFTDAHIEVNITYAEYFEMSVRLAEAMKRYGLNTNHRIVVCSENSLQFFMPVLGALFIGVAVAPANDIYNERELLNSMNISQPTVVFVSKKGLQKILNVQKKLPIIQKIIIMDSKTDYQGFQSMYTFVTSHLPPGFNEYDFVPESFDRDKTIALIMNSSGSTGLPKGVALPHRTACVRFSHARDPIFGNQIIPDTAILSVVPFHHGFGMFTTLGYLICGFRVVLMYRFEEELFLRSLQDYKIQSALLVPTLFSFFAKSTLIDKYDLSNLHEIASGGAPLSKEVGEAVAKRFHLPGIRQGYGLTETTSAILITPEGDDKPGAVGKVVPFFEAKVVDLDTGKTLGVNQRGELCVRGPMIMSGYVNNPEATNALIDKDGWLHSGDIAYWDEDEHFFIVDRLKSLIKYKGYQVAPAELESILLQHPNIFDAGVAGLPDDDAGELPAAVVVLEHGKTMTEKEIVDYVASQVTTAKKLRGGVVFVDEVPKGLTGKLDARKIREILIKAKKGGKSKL
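Purified P. pyralis luciferase, 10 nM final, with Km-level 10 uM D-luciferin and 10 uM ATP in 50 mM Tris acetate pH 7.5, 10 mM Mg acetate, 0.01% Tween-20, 0.05% BSA; 6-point qHTS titration about 60 µM downward; luminescence read.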
NPC1 promoter act: activates the NPC1 promoter. AID 485313. Huh7 NPC1 promoter luciferase reporter, 24 h. Potency, µM (top dose mostly 9.22 µM), for the others: at the top dose activation, most hits filed as activators. 320,000 compounds, 2.4% hits; also: % of control where 0% means no effect; nearly all actives have a fitted effect of over 60% in size
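Stable NPC1-promoter luciferase Huh7 line; cpd (DMSO) 24 h, 37 °C, 5% CO2; Amplite luciferase reagent 10 min RT; luminescence readout. qHTS format.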
SMN2 splice up: SMN2 splice variant enhancement; AID 1458; HEK293 SMN2-luciferase splicing reporter, luminescence, 30-36 h; Potency, µM (top dose mostly 46.1 µM), without a hit: at the highest dose activity change, positive = activation, actives largely listed as activators; 210,000 compounds, 2.8% hits; also: % of control where 0% means no effect; nearly all actives have a fitted effect of over 55% in size
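qHTS luciferase splicing reporter: luminescence rises when SMN2 exon 7 is included in transfected HEK293 cells. Compound exposure lasted 30-36 h at 37C, with 4.5 mM final sodium butyrate as control, followed by a ONE-Glo read.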
ELG1 genotoxic: inducers of genotoxicity in HEK293T ELG1-luciferase cells; HEK293T ELG1-luciferase reporter, luminescence, 16 h; Potency, µM (titrated, usually from 46 µM), without a hit: top-dose activity change, positive = activation, most hits filed as activators; 330,000 compounds, 1.3% hits; also: % of control where 0% means no effect; nearly all actives have a fitted effect of over 60% in size
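DMSO vehicle served as control against compound-treated ELG1-luciferase HEK293T cells; exposure lasted 16 hr at 37 °C and 5% CO2, followed by ONE-Glo luminescence detection after 30 min.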
An asterisk follows results filed as active; ? = inconclusive; / = no result given; [ ] = remark or other dose. Shown are actives, neighbours in structure and some others; about 7.5% of the full set was active somewhere. Calls follow the shape of the dose curve; as a rule, active = well fitted curve in the direction sought with a large enough effect; inconclusive = small, poorly fitted or top-dose-only effect, or another doubt; inactive = no such curve, though single readings can be large; an effect the other way counts as inactive or inconclusive. Potency is read from the fitted curve at half-maximal effect.

SMILES	Rab9 prom act	FLuc modulator	NPC1 promoter act	SMN2 splice up	ELG1 genotoxic
CCOc1ccc(CC(=O)Nc2ccc(NC(=O)c3ccco3)cc2)cc1OCC	1%	-1%	-4%	-61%	4%
Cc1cc2c(NCCc3ccccc3)ncnc2s1	-7%	12µM*	-7%	/	?
CC1(CCc2ccccc2)NC(=O)N(CC(=O)N2CCCCCC2)C1=O (configuration not stated)	2%	1%	-2%	/	0%
Cc1cc(C(=O)Nc2cccc(-c3ccc(N4CCOCC4)nn3)c2)ccc1[N+](=O)[O-]	?	2.7µM*	?	/	0%
COc1ccc2cc(C3NC(=O)c4ccccc4N3)c(Cl)nc2c1 (configuration not stated)	-5%	-4%	-2%	-43%	0%
COCc1c(C(=O)Nc2nc(C)cs2)oc2ccccc12	1%	?	-1%	15%	-1%
CCOC(=O)c1cnc(SCC(=O)c2ccc(C)cc2)nc1N	11%	1%	-4%	14%	6%
N#C/C(=C\c1ccc(OC(=O)c2ccc(Cl)s2)cc1)c1nc2ccccc2[nH]1	?	-2%	21%	18µM*	?
CCN(CC)C(=O)c1ccc(C(=O)Nc2ccc(F)cc2)cc1	?	?	17%	/	?
Cn1c(C(C#N)C(=O)Cc2cccc3ccccc23)nc2ccccc21 (configuration not stated)	-6%	-1%	-5%	-9%	-9%
COc1ccccc1CN=c1c([N+](=O)[O-])nn(-c2ccc3c(c2)OCCO3)n1O	?	?	25%	?	?
Cc1ccc(C(=O)Nc2scc(-c3ccccc3)c2C(=O)O)o1	3%	15µM*	-1%	4%	7%
Cc1ccc(-c2nn(-c3ccc(F)cc3)cc2C(=O)NCCCN2CCCC2=O)cc1	3%	11µM*	1%	/	-7%
Nc1ccc2nc(SCC(=O)c3ccccc3)sc2c1	11%	?	1%	/	21%
Cc1ccc2nsnc2c1S(=O)(=O)N1CCOCC1	9%	0%	5%	-24%	-2%
O=C(Nc1cccc(-c2ccc(N3CCOCC3)nn2)c1)c1ccc(Cl)cc1	?	2.1µM*	?	/	?
O=C(/C=C/c1ccc2ccccc2n1)N1CCN(S(=O)(=O)c2ccccc2F)CC1	-10%	-3%	-9%	/	-4%
COc1ccc(CNC2CCSc3ccccc32)cc1OC (configuration not stated)	-6%	-1%	-1%	/	-7%
O=C(NCc1ccccc1)c1ccc2c(=O)[nH]c3c(C(=O)NCC4CCCO4)sc(=S)n3c2c1 (configuration not stated)	5%	27µM*	-4%	18%	-5%
Cc1ccc(CNC(=O)c2ccc3c(c2)NC(=O)C(CS(=O)(=O)Cc2cccc(C)c2)N3)cc1 (configuration not stated)	/	5%	/	/	/
COc1cc(/C=N/NC(=S)Nc2cccc(S(=O)(=O)N(C)C)c2)ccc1O	0%	2.7µM*	-3%	21%	1%
CC1CC(C)CN(C(=O)c2cc3c(s2)CCC3)C1 (configuration not stated)	0%	-18%	1%	-14%	15%
CC(=O)NCc1ccc2[nH]c(C)cc2c1	-3%	-2%	-1%	2%	7%
CCN(c1ccc(C)cc1)S(=O)(=O)c1nnc(NC(=O)c2cccs2)s1	/	13µM*	/	/	/
O=C1/C(=C/c2ccccc2)Oc2cc(OC(=O)N3CCOCC3)ccc21	20%	13µM*	?	?	9%
SMILES	Rab9 prom act	FLuc modulator	NPC1 promoter act	SMN2 splice up	ELG1 genotoxic
Cc1ccc(C(=O)NC2=NCCS2)cc1Cl	1.3µM*	6.7µM*	1.4µM*	/	?
N/C(=N\OC(=O)Cc1ccccc1)c1ccccn1	11%	17µM*	12%	20%	10%
O=C(NCc1ccc(Cl)cc1)C(=O)c1cn(CC(=O)N2CCOCC2)c2ccccc12	-2%	-17%	-3%	/	6%
Nc1ncnc2c1ncn2C[C@@H](O)C(=O)O	/	/	/	-26%[9.22 µM]	/
O=C(NCc1ccccc1Cl)C(=O)NCC(c1cccs1)S(=O)(=O)c1cccs1 (configuration not stated)	/	1%	/	/	/
c1ccc2sc(Nc3nc4cc5c(cc4s3)OCO5)nc2c1	1µM*	2.4µM*	3.2µM*	3.2µM*	5.2µM*
COC(OC)c1ccnc(-c2ccc(OC(=O)c3ccccc3)cc2)n1	-2%	17µM*	3%	-1%	12%
COc1ccc(CC(=O)N2CCC(c3ccccc3)C2)cc1 (configuration not stated)	?	?	20%	24%	?
Nc1nc(COc2ccc3ccccc3c2)cs1	/	12µM*	/	30%	/
Cc1ccc(C(=O)N/N=C2\CCCc3ccccc32)c(C)c1	?	6µM*	2.8µM*	13µM*	13%
Cc1cccc(NC(=O)CSc2nnc(-c3ccccc3C)o2)c1	4µM*	0%	?	13µM*	?
COc1cc(OC)cc(C(=O)OCC(=O)c2cc(C)n(CC3CCCO3)c2C)c1 (configuration not stated)	18%	6.7µM*	14%	/	8%
CC(C)(C)C1CCc2c(sc3nc(SCC(=O)O)nc(N)c23)C1 (configuration not stated)	11%	2.4µM*	18%	/	?
NNC(=O)c1ccc(Cn2cc(Cl)cn2)o1	-1%	-16%	-5%	/	0%
Clc1ccc(/C=N/Nc2ccccn2)cc1	3.2µM*	6.7µM*	?	/	?
COc1ccc(C(=O)CNc2ccccc2Br)cc1	?	7.6µM*	?	/	?
CCOC(=O)N1CCN(C(=O)c2cccc(S(=O)(=O)Nc3ccc(Br)cc3)c2)CC1	-3%	7%	-3%	/	0%
COc1c(Cl)cc(C(=O)Nc2ccccc2-c2ccccc2)cc1Cl	2%	3%	-5%	-9%	-3%
O=C(O)CNC(=O)c1ccccc1O	/	/	/	-13%[9.22 µM]	/
Cc1ccc(C(=O)Nc2cccc(C(=O)NCc3ccco3)c2)cc1	28%	12µM*	?	?	12%
CCc1ccc(NC(=O)CSc2nc(-c3ccccc3)c(C#N)c(=O)[nH]2)cc1	/	11µM*	/	/	/
Cc1ccc(-n2c(C)cc(C(=O)CSc3nncs3)c2C)cc1	0.5µM*	3µM*	1µM*	12%	?
O=C(NCc1ccccc1)C1(c2cccc(F)c2)CCCC1	-1%	-3%	-2%	11%	-3%
CC1CN(C(=S)Nc2ccccc2C(F)(F)F)CC(C)O1 (configuration not stated)	7%	3%	-2%	/	-1%
